Source: PubChem BioAssay (several laboratories)
KLF5 inhibitor: inhibitors of KLF5 expression; inhibition, % at 5 µM; actives 0.23% (n = 290,000); DLD-1 KLF5 promoter-luciferase reporter, luminescence;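 active = inhibition above a per-plate limit of that plate's mean compound inhibition plus 3 SD, cut at about 60% in these data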;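 also: higher means less KLF5 promoter-driven luciferase light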
Ba/F3 V617F tox: lowers viability of Ba/F3 cells expressing EpoR and JAK2V617F; AID 1446; actives 1.1% (n = 220,000); inhibition, % at 5.6 µM; ATP luminescence;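 active = inhibition above the campaign mean plus 3 SD over all tested compounds, cut at about 24% in these data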;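 also: cytokine-independent growth of Ba/F3 cells driven by EpoR plus mutant JAK2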
aSyn 5UTR inh: MLPCN primary screen, SNCA 5' untranslated region; inhibition, % (tested at 7.5 µM); AID 1813; actives 0.82% (n = 300,000); alpha-synuclein 5'UTR reporter, inhibitor activity; in the data active = inhibition above about 60%; inconclusive = no clear call, values can overlap the other calls;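 also: H4 neuroglioblastoma cells stably carrying SNCA 5'UTR luciferase fusion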
IEC-6 cytotox: counter-screen for KLF5 inhibitors: cytotoxicity in IEC-6 cells | actives 0.78% (n = 290,000) | IEC-6 cytotoxicity, luminescence viability | inhibition, % at 5 µM; in the data active = inhibition above about 22%
BaF3 parental: counter-screen for JAK2V617F inhibitors: parental Ba/F3 viability inhibitors; CellTiter-Glo ATP luminescence; inhibition, % at 5.6 µM; actives 1.1% (n = 220,000);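 active = inhibition above a per-campaign cutoff, the mean inhibition of all tested compounds plus 3 SD, cut at about 27% in these data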
APP 5UTR inh: APP translation inhibition; AID 1285; SH-SY5Y APP 5'UTR-luciferase reporter, luminescence; inhibition, % at 2 µM; actives 0.82% (n = 190,000);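 active = inhibition above a set limit, derived from the sample mean plus 3 SD, cut at about 45% in these data; inconclusive = one replicate passes the limit while the other fails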
Hits are given with their value; – = inactive; ? = inconclusive; · = no result shown. Rows were chosen to be rich in hits. Some 2.2% of all compounds tested hit in one or more screens of this group.

SMILES	KLF5 inhibitor	Ba/F3 V617F tox	aSyn 5UTR inh	IEC-6 cytotox	BaF3 parental	APP 5UTR inh
CC(=O)c1cc2c(cc1NC(=O)c1cc(C)nn1-c1ccccc1)OCO2	–	–	–	–	–	59
COCCNC(=O)/C(C#N)=C\c1ccc(CNC(=O)C(=O)Nc2ccc(C)c(C)c2)o1	–	–	–	–	–	–
CCOc1ccc2c(c1)C(C)=CC(C)(C)N2C(=O)Nc1ccccc1F	–	–	–	–	–	–
Cc1ncc(CO)c(/C=N/Nc2ccc(C(F)(F)F)cn2)c1O	–	·	88	–	·	·
CCc1nnc(N/N=C/c2c(Cl)cccc2Cl)n1N	–	–	–	61.9	–	–
CCOC(=O)Cn1c(=O)c(-c2cc(Br)ccc2N)nc2ccccc21	–	46.9	–	–	87.6	·
Oc1oc(-c2ccco2)nc1C=Nc1cccc(Cl)c1	–	–	–	–	–	–
Clc1ccc(-c2c[n+](Cc3ccc(Cl)cc3Cl)c3n2CCCCC3)cc1	–	73.3	–	–	72.9	·
COc1cc2c(ccc3cc(OC)c(OC)c(O)c32)cc1O	·	·	–	·	·	·
O=C(COC(=O)C1CCN(S(=O)(=O)c2cccc3cccnc23)CC1)c1ccccc1	–	29	–	–	63	–
CS(=O)(=O)N1CCCC(C(=O)NCCCN2CCC(Cc3ccccc3)CC2)C1 (stereo not given)	–	–	–	–	96	–
COc1ccc(CNc2ncnc3cc(OC)c(OC)cc23)cc1OC	–	–	–	–	–	–
CCOC(=O)C1=C(C)N=C(SC)N(C)C1c1ccccc1 (stereo not given)	–	–	–	–	–	–
CN(C)c1ccc(C(=O)c2ccccc2C(=O)O)cc1[N+](=O)[O-]	–	–	–	–	–	–
Cc1ccc(CNC(=O)Cc2ccc(-n3cccc3)cc2)cc1	–	–	–	–	–	–
CC1CCCN(CCCNC(=O)C2CCN(S(=O)(=O)N3CCC4(CC3)OCCO4)CC2)C1 (stereo not given)	–	·	–	–	·	·
Oc1c(I)cc(Cl)c2cccnc12	–	–	–	–	–	–
c1ccc(N2CCN(c3nc4cc5c(cc4s3)OCCO5)CC2)cc1	–	–	–	–	–	–
CC1CCCCN1S(=O)(=O)c1ccc(C(=O)N(CCCN(C)C)c2nc3ccc(Br)cc3s2)cc1 (stereo not given)	–	·	67	–	·	·
COc1cc(NC(=O)CSc2nc3c(c(=O)n(C)c(=O)n3C)n2C)cc(OC)c1	–	·	–	–	·	·
N#CC1=C(N)Oc2c(ccc3cccnc23)C1c1ccccc1 (stereo not given)	–	69	–	–	39	·
CC(C)C(=O)NC(c1ccc(Cl)cc1Cl)c1ccc2cccnc2c1O (stereo not given)	79.3	·	92.3	–	·	·
C=CCN(c1ccccc1OC)S(=O)(=O)c1ccc(Cl)c(C(=O)Nc2ccc(N3CCOCC3)cc2)c1	–	–	89.2	–	–	–
CN(C)S(=O)(=O)Oc1ccc(C(=O)Nc2ccc([N+](=O)[O-])cc2)cc1	–	–	–	–	–	–
CC1CN(S(=O)(=O)c2ccc(C(=O)NCCCn3ccnc3)cc2)CC(C)O1 (stereo not given)	–	–	104.6	–	–	–
SMILES	KLF5 inhibitor	Ba/F3 V617F tox	aSyn 5UTR inh	IEC-6 cytotox	BaF3 parental	APP 5UTR inh
CN1/C(=C\C(=O)COC(=O)CN2C(=O)C3CC=CCC3C2=O)C(C)(C)c2ccccc21 (stereo not given)	–	–	–	–	–	–
CCOc1ccc(-n2c(=O)c3sccc3n(CC(=O)NC3CCCCC3)c2=O)cc1	–	·	–	–	·	·
O=[N+]([O-])c1ccc2[nH]c3nc4ccccc4nc3c2c1	–	36.3	–	–	42.8	·
CCC1S/C(=C(\C#N)C(=O)NCc2ccco2)N(c2ccc(Br)cc2)C1=O (stereo not given)	–	–	–	–	–	·
CC1CN(S(=O)(=O)c2cccc(C(=O)NCCCn3ccnc3)c2)CC(C)O1 (stereo not given)	–	–	–	–	–	–
N/C(=N\NC(=O)c1sccc1OCc1ccc(Cl)cc1Cl)c1ccccn1	–	–	–	–	–	62
Cc1cccc2nc(CSc3nnc(N)s3)cn12	–	–	–	–	–	–
c1ccc2nc(-c3nc4ccccc4[nH]3)ccc2c1	–	–	74.4	–	–	–
O=C(NN=C1CCCC1)c1n[nH]c2c1CCC2	–	–	–	–	–	94
Cc1ccc(-c2cc(C(F)F)n3ncc(C(=O)N4CCc5ccccc54)c3n2)cc1	–	–	–	–	–	87
CC1CCCC(C)N1CCCNC(=O)c1cc2c(s1)-c1ccccc1OC2 (stereo not given)	–	·	69.9	–	·	·
Cc1ccc(S(=O)(=O)Nc2ccc(C(=O)NCCCN3CCOCC3)cc2)cc1[N+](=O)[O-]	·	·	–	·	·	·
CNc1cc(N2CCCC2)ccc1[N+](=O)[O-]	–	–	–	–	–	–
CC(C)N(Cc1cc2ccccc2[nH]c1=O)C(=O)C1CCCCC1	–	–	–	–	28	–
COc1cccc(C(=O)N/N=C(/CCC(=O)O)c2ccccc2)c1	–	–	–	–	–	–
CCN(CC)CCNC(=O)c1ccc(Cl)c(S(=O)(=O)Nc2ccc(Cl)cc2)c1	–	–	–	–	–	60
O=C(NNC(=O)c1ccc([N+](=O)[O-])o1)c1ccccc1	–	–	–	–	–	–
O=C(Nc1cccc(C(F)(F)F)c1)Nc1ccc(N2CCCC2)c(S(=O)(=O)Nc2ccccc2Cl)c1	–	–	93	–	–	–
COC(=O)c1cccc(NC(=O)c2onc3c2CCCC3)c1	–	–	78.7	–	–	–
O=C(CCl)Nc1cn(-c2ccccc2)nc1-c1ccccc1	–	–	–	–	–	–
CCC(C)C(NC(=O)C1CCC(C)CC1)C(=O)Nc1cc(OC)ccc1OC (stereo not given)	–	–	–	–	–	–
O=C(CN1CCOCC1)Nc1nc(-c2ccccc2Cl)cs1	–	·	–	–	·	·
Cc1cc(C2=NNC(=NC3CC3)SC2)c(C)n1Cc1ccco1	–	–	·	–	–	46.7
COCCNC(=O)C(c1ccc(F)cc1)N(C(=O)CCC(=O)Nc1nccs1)c1cccc(C)c1 (stereo not given)	–	–	·	–	–	–
Cc1cc(C[n+]2ccsc2N)c2ncccc2c1	–	–	–	–	–	·
SMILES	KLF5 inhibitor	Ba/F3 V617F tox	aSyn 5UTR inh	IEC-6 cytotox	BaF3 parental	APP 5UTR inh
COc1cc(C2CC(c3cccs3)=NN2C(=O)CCl)ccc1OC(F)F (stereo not given)	–	·	107	–	·	·
CCc1ccc(S(=O)(=O)/N=C2\C=C(Nc3cccc(C(=O)O)c3)C(=O)c3ccccc32)cc1	–	·	–	–	·	·
CCC(=O)NC(NC(=S)Nc1cccc2cccnc12)C(Cl)(Cl)Cl (stereo not given)	–	–	–	–	–	–
N#Cc1c(NC(=O)CSc2ncn[nH]2)sc2c1CCCCC2	–	–	82	–	–	79
COc1cc(CCC(=O)NCCc2ccc(F)cc2)cc(OC)c1OC	–	·	–	–	·	·
CCC(C)n1cnc2c(=O)oc3ccccc3c21 (stereo not given)	–	–	–	–	–	88
Cc1nc2cc(NC(=O)Nc3ccc(Br)cc3)ccc2o1	–	–	–	–	–	–
Cc1ccccc1OCC(=O)NCCS(=O)(=O)N1CCN(c2ccc(F)cc2)CC1	·	·	–	·	·	·
CN(C(=O)COc1ccccc1C(=O)NCCOc1ccccc1)c1ccccc1	–	–	–	–	36.3	–
